# Screening results deposited in PubChem by several laboratories.
# Many of the other results were omitted from the sample, so hits are more common in it than they were.
# PglD DTNB = PglD (C. jejuni) enzyme inhibition | inhibition, % at 12.5 µM | AID 602405 | purified PglD enzyme, DTNB colorimetric CoA detection | 360,000 tested, 0.098% active; in the data active means inhibition above about 16%, passing the limit was not always enough
# ALR inh = human ALR oxidase inhibition via reduced H2O2; P55789; purified ALR, DTT oxidation, H2O2 HRP-luminol luminescence; inhibition, % (no concentration beside the values); 290,000 tested, 3.8% active;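 active means mean replicate inhibition above about 79%, with every replicate also reaching it, limit read from the data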
# Target sequence (P55789 whole entry, looked up): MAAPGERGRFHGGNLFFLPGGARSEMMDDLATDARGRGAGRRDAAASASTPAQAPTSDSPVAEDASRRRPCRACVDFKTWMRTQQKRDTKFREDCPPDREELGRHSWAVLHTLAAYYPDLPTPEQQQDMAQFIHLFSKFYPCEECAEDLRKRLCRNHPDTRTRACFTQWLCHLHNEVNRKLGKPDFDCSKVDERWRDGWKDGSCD
# NRP1-CendR mod = NRP-1/CendR interaction modulation; O14786; AID 602438; inhibition, % at 25 µM; FAM-RPARPAR peptide binding to NRP-1, fluorescence polarization; 360,000 tested, 0.85% active;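 active means inhibition or corrected inhibition above about 18%, plus a signal ratio from 0.5 to 1.5, limit read from the data, passing the limit was not always enough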
# ARNT-TACC3 inh = ARNT/TACC3 interaction disruption; Q9Y6A5; AID 623870; inhibition, % at 9.99 µM; AlphaScreen His-ARNT PAS-B/GST-TACC3 binding, luminescence; TACC3 fragment carries E629A point mutation; 390,000 tested, 0.66% active;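 active means mean inhibition of replicates at least 50% and at least half of replicates each reaching 50%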;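 further: 0% = complete ARNT plus TACC3 wells and 100% = ARNT alone without TACC3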
# PDI turbidity = blocks human protein disulfide isomerase activity; inhibition, % at 10 µM; P07237; PDI insulin aggregation turbidity, A650, 90 min; AID 588391; 350,000 tested, 0.052% active;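 active means mean inhibition across replicates of 30% or more, whatever share of single replicates reach that level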
# ERp5 inh = inhibitors of human ERp5. Q15084. ERp5 insulin aggregation, absorbance 650 nm, 90 min. inhibition, % at 9.99 µM. 350,000 tested, 0.05% active. AID 651711;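 active means mean replicate inhibition above about 25%, with every replicate also reaching it, limit read from the data, passing the limit was not always enough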
# Target sequence (Q15084 whole entry, looked up): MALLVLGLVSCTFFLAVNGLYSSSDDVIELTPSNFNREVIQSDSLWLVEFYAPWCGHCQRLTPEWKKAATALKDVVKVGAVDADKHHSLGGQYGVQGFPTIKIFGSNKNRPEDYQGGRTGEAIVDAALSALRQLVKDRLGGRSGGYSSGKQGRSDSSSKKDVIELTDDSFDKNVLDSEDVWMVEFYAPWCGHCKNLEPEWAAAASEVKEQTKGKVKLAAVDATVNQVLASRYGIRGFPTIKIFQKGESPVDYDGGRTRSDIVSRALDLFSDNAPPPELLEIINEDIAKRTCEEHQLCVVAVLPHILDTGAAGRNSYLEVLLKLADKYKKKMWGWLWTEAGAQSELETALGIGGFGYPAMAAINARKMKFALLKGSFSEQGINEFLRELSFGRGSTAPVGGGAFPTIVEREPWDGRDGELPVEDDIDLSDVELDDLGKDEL
# Starred values were filed as active, the others as inactive; · = no result shown.
SMILES,PglD DTNB,ALR inh,NRP1-CendR mod,ARNT-TACC3 inh,PDI turbidity,ERp5 inh
CS(=O)(=O)Nc1ccc2c(c1)[C@H]1C[C@@H](CC(=O)NCc3ccccc3F)O[C@H](CO)[C@H]1O2,-0.1,·,·,-5.5,·,-11.1
CN(C)C(=O)c1cc2c(c(-c3cccc(-c4ccc(F)cc4)c3)n1)[C@H](CCO)N([S@@](=O)C(C)(C)C)C2,1.8,·,·,1.4,·,4.5
C=CCn1c(SCC(=O)Nc2ncc(Cc3ccc(Br)cc3)s2)nnc1-c1ccncc1,2.8,·,23.4*,-61.3,-7.6,-4.9
COc1cccc(-c2ccc(C3[C@@H]4CN(S(=O)(=O)c5cccc(OC)c5)C[C@H]3N4)cc2)c1 (stereo partly specified),·,·,·,·,·,1.9
Cc1c(O)ccc(/C(Cc2ccc3ccccc3n2)=N\O)c1O,·,27.7,-1.9,2.6,8.2,·
Cc1ccc2c(c1)C(=O)C(=O)N2CC(=O)OC(C)C,·,·,27.4*,-9.5,-8.4,·
Cn1cnc2c1c(=O)[nH]c(=O)n2C,·,3.7,·,·,·,·
COc1ccc(NC(=O)N(C)C[C@@H]2Oc3ccc(NS(=O)(=O)c4c(C)noc4C)cc3C(=O)N([C@H](C)CO)C[C@@H]2C)cc1,1.0,·,·,1.9,·,-2.2
COCc1cn(CC[C@H]2CC[C@H](NC(=O)c3ccccc3)[C@H](CO)O2)nn1,-4.2,·,·,-6.4,·,2.8
C[C@@H]1O[C@@H](OC[C@H]2O[C@@H](Oc3cc(O)c4c(=O)cc(-c5ccc(O)c(O)c5)oc4c3)[C@H](O)[C@@H](O)[C@@H]2O)[C@H](O)[C@H](O)[C@H]1O,-5.2,98.9*,-12.6,17.5,4.0,·
CN(C)c1ccc(C=Nc2ccc(N(C)C)cc2)cc1,0.5,96.8*,-23.0,39.7,-3.2,·
C[C@H]1CN([C@@H](C)CO)C(=O)Cc2cc(NC(=O)Nc3ccc4c(c3)OCO4)ccc2O[C@H]1CN(C)Cc1ccc(Cl)c(Cl)c1,-0.1,·,·,·,·,4.2
O=C(Cc1ccccc1)Nc1ccc(-c2nnc(-c3ccco3)o2)cc1,-3.6,·,-19.3,-3.9,0.8,·
Cc1nonc1C(=O)N1CCCC(Nc2ccc(C(C)C)cc2)C1 (stereo unspecified),4.3,-3.2,-0.3,5.9,6.4,-3.6
COc1cc(/C=N/NC(=O)c2ccc(O)cc2)ccc1Oc1ccc([N+](=O)[O-])cn1,·,92.4*,6.5,3.9,0.2,-0.6
O=C(NNc1nc2cc3c(cc2s1)OCO3)c1ccccc1,-5.6,99.3*,2.2,3.3,10.7,-2.9
CN(C)/C=C1/C=C(c2ccccc2)OC1=O,1.2,98.7*,-6.8,-0.7,2.5,-1.1
CC(C)(C)OC(=O)[C@H](NC(=O)OCc1ccccc1)c1ccccc1,1.7,12.0,0.1,-5.8,2.8,3.1
COc1ccc(N2CCN(C(=O)c3cccc(NC4=NC5CS(=O)(=O)CC5S4)c3)CC2)cc1 (stereo unspecified),1.0,93.3*,-2.0,-27.2,-5.1,3.5
O=C(C[C@@H]1CC[C@@H](NC(=O)Nc2cc(F)ccc2F)[C@@H](CO)O1)Nc1ccccc1,-5.0,·,·,-9.4,·,-0.7
O=C(Nc1ccccc1C(=O)NCc1ccco1)c1ccco1,-1.2,-0.6,-12.9,1.6,11.0,-2.5
O=C(NCc1n[nH]c(=S)n1-c1ccc(F)cc1)c1ccc(S(=O)(=O)N2CCCC2)cc1,1.9,30.9,9.5,-1.6,-3.4,·
CC(=NNC(=O)c1ccncc1)c1ccccc1O,-6.1,·,-23.1,60.9*,5.4,-11.9
CCCc1cc(NC(=O)CCl)n(-c2ccccc2)n1,5.9,96.7*,-6.0,·,-3.4,2.3
C[C@H]1CCCCO[C@H](CN(C)S(=O)(=O)c2ccc(F)cc2)[C@@H](C)CN([C@@H](C)CO)C(=O)c2cc(NS(=O)(=O)c3cccs3)ccc2O1,0.4,·,·,8.0,·,-2.9
SMILES,PglD DTNB,ALR inh,NRP1-CendR mod,ARNT-TACC3 inh,PDI turbidity,ERp5 inh
O=C(CSCc1cccc(F)c1)N1CCN(c2ccccc2)CC1,-8.6,98.4*,-5.6,9.4,4.3,-1.2
CCOC(=O)C1=C(C)NC(=O)C1CC(=O)Nc1ccccc1 (stereo unspecified),·,96.2*,·,·,·,·
CCNC(=O)C[C@H]1CC[C@@H]2[C@H](COc3ccc(NC(=O)c4cccc(C(F)(F)F)c4)cc3C(=O)N2C)O1,4.6,·,·,-3.9,·,·
CC(=O)N(C)C[C@@H]1Oc2cc(C3=CCCC3)ccc2S(=O)(=O)N([C@@H](C)CO)C[C@H]1C,0.8,·,·,-3.8,·,1.7
O=C(CCCCl)Nc1nc(-c2ccc3c(c2)OCCO3)cs1,2.5,-14.9,7.3,-3.5,-8.1,1.1
CN1CCSc2ccc(C(=O)Nc3cc(F)ccc3F)cc21,·,9.9,-4.1,-9.6,-5.1,-3.8
Oc1ccc(/C(Cc2ccc3ccccc3n2)=N\Nc2ccccc2)c(O)c1,·,98.5*,-47.0,9.2,5.0,-4.9
CCOC(=O)C1=C(C)NC(=O)CC1c1cc2c(cc1[N+](=O)[O-])OCO2 (stereo unspecified),1.1,90.8*,2.9,4.2,1.9,2.6
Cc1c(Cl)cccc1NC(=S)N(CCN(C)C)C(C)c1ccccn1 (stereo unspecified),-0.4,0.7,-1.4,54.3*,2.7,-1.6
CCN1C(=O)/C(=C\c2nc3ccccc3c(=O)n2-c2ccccc2)c2ccccc21,·,66.2,-4.3,-18.9,3.5,1.4
COc1ccc(C(=O)Nc2ccc3c(c2)C(=O)N(C)C[C@@H](OC)[C@@H](C)CN(C(C)=O)[C@@H](C)CO3)cc1,-1.1,·,·,-5.4,·,-2.3
COc1cc(CN2CCC(C(=O)NC3CCCC3)CC2)ccc1O,3.1,-4.1,0.1,0.7,-5.4,·
CCC(=O)Nc1ccc(N2CCCCC2)cc1,-8.7,·,-3.8,-4.9,10.7,·
COc1ccc(NC(=O)O[C@H]2[C@H](OC(=O)Nc3ccc4c(c3)OCO4)[C@H](OC(=O)Nc3ccc4c(c3)OCO4)[C@@H](OC)O[C@@H]2CO)cc1,·,·,·,·,·,-6.9
Nc1nc(-c2ccccc2)cn1N,-6.9,·,-12.2,48.3*,-3.7,·
CC(=O)N1[C@@H]2c3cccc(=O)n3C[C@H]1[C@H](CO)[C@H]2C(=O)N[C@H](C)c1ccccc1,·,·,·,·,·,-1.4
COc1ccc(N2CCN(C(=O)c3ccc(NC(=O)C4=CSCCO4)cc3)CC2)cc1,-3.1,40.7,35.5*,8.1,-0.2,·
Cc1ccc2c(c1)c(=O)c1c3n2CCN(C(=O)CCl)C3CC1 (stereo unspecified),5.7,-19.7,26.4*,6.7,14.1,·
COc1ccc(-c2csc(NC(=O)CN3C(=O)C4CCCCC4C3=O)n2)cc1OC (stereo unspecified),-3.2,-5.8,9.0,3.4,0.4,7.9
CN(C)c1ccc(/C=N/N=C2/SC(CC(=O)O)C(=O)N2c2ccc(O)cc2)cc1 (stereo unspecified),·,97.3*,0.6,-4.7,10.9,3.9
CCCC(=O)Nc1ccc(Nc2ccccc2)cc1,·,99.2*,-0.8,3.4,6.5,0.4
NC(=O)C1CCN(C(=O)C2(NC(=O)Nc3cccc(F)c3)CCCCC2)CC1,5.4,1.5,-3.3,-8.0,-1.8,0.5
CC(=O)Nc1ccc(O)cc1,-1.0,99.4*,12.5,8.2,·,-4.1
